Test results reported in PubChem BioAssay (NCATS).
“And” between values parts separate entries of the source, which are not always exact repeats. Equal entries are not always repeated. Records with an inconclusive call do not appear. Where a call stands in place of a potency, no number is given. The source made the active and inactive calls. Unless noted, calls come from the whole dose curve; as a rule, active = well fitted curve in the direction sought with a large enough effect; inconclusive = small, poorly fitted or top-dose-only effect, or another doubt; inactive = no such curve, though single readings can be large; an effect the other way counts as inactive or inconclusive.

Legend:
[1] = Cytotoxicity counterscreen for NFkB agonists and antagonists (AID 624476); note: potency is the fitted concentration of half-maximal effect
[2] = qHTS Assay for Identification of Small Molecule Agonists for NFkB Signaling Pathway. (AID 624478);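 note: compounds tested together with TNF alpha at its EC50 of 10 pM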
Procedure, shortened: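 Compounds were added with 10 pM TNF alpha (EC50 level) to ME-180 NFkB-bla cells in low-serum Opti-MEM and incubated 5 hrs at 37 C. Beta-lactamase FRET read-out used 405 nm excitation and 460 and 530 nm emission.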

[3] = qHTS Assay for Identification of Small Molecule Antagonists for NFkB Signaling Pathway. (AID 624479; calls by dose curve;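 note: pathway stimulated with TNF alpha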; note: potency is the fitted concentration of half-maximal effect)
[4] = Cell Proliferation Assay against the TMD8 Cell Line (AID 651645); conditions: TMD8 DLBCL cell line proliferation/viability; at 46.1 µM (top of the series);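 note: cells exposed to compound for 48 h before reading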
Procedure, shortened: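 Cell viability of the ABC DLBCL line TMD8 is measured by CellTiter-Glo luminescence following a 48-hour incubation with compound. Percent activity uses DMSO as 100% and 9.2 uM bortezomib (final) as 0%.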

[5] = Cell Proliferation Assay against the HBL1 Cell Line (AID 651646); conditions: HBL1 DLBCL cells; at 46.1 µM (top of the series);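 note: cells exposed to compound for 48 h before reading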
Procedure, shortened: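 After a 48 h incubation of 500 HBL1 cells/well in phenol red-free RPMI plus 5% FBS, relative luciferase units from CellTiter-Glo gave percent activity against DMSO and 9.2 uM bortezomib (final) controls.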

[6] = Cell Proliferation Assay against the TMD8 Cell Line (Caspase readout at 16 hrs) (AID 651712); note: potency is the fitted concentration of half-maximal effect
Procedure, shortened: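 16 h, 37 °C, TMD8 (500 cells/well), RPMI/5% FBS no phenol red; Caspase-Glo 3/7, 15 min RT, luminescence; %act: DMSO 0, bortezomib 9.2 uM final 100.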

[7] = Cell Proliferation Assay against the TMD8 Cell Line (Caspase readout at 8 hrs) (AID 651713); note: potency is the fitted concentration of half-maximal effect
Procedure, shortened: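 Apoptosis read-out: Caspase-Glo luminescence after 8 h compound exposure of TMD8 lymphoma cells at 37C, 5% CO2. Signals were normalized as percent activity between DMSO and bortezomib (9.2 uM final) controls.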

[8] = target: Tyrosine-protein kinase Yes (Homo sapiens) (UniProt P07947); assay: qHTS for small molecule inhibitors of Yes1 kinase: Primary Screen (AID 686947); note: nearly all actives have a fitted effect of over 60% in size; note: potency is the fitted concentration of half-maximal effect
Procedure, shortened: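 ADP-Glo luminescence reports ADP formed by 4 nM Yes1 phosphorylating poly(E4Y) (0.3 mg/mL) with 0.1 mM ATP for 60 min at room temperature, following 20 min compound preincubation; normalised between DMSO wells with and without enzyme.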

[9] = qHTS for small molecule inhibitors of Yes1 kinase: Counter Assay (AID 686950);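 note: no kinase present so only ADP-Glo detection of a fixed ADP amount is tested; luminescence from ADP-Glo reporting ADP in a fixed ATP and ADP mixture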
Procedure, shortened: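 Measuring interference with ADP-Glo, the assay ran 60 min at room temperature on an ATP/ADP mix lacking enzyme. Values were normalized to ATP-plus-ADP (maximum) and ATP-only (minimum) DMSO controls.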

[10] = HTS Assay for Allosteric Antagonists of the Human D2 Dopamine Receptor: Hit Validation in HTRF (AID 624455);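 note: stable D1 dopamine receptor cell line scored for blocking the D1 response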
Procedure, shortened: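 Inhibition of the D1-mediated response was measured by HTRF. Cells used were a line stably expressing the D1 dopamine receptor.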

[11] = target: Arylsulfatase A (Homo sapiens) (UniProt P15289); assay: qHTS screen for enhancers of Arylsulfatase A (ASA1): LOPAC Validation Assay (AID 720538)
Procedure, shortened: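 Cell-based enhancement test: residual ASA activity in SV40-transformed I179S patient fibroblasts is measured by pNCS turnover (0.5mM final, 14h, room temperature) following 48h compound incubation; higher fluorescence indicates activation.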

[12] = qHTS for compounds that reverse cellular toxicity of Amyloid beta (A-beta) peptide in yeast: LOPAC Validation Assay (AID 720559)
Procedure, shortened: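 Here, A-beta-toxic yeast grow with test compounds at 30 C for 48 hr before optical density at 600 nm is recorded; data are normalized against DMSO and the FeCl3-clioquinol control.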

Tyrosine-protein kinase Yes (Homo sapiens), sequence (P07947 whole entry, looked up): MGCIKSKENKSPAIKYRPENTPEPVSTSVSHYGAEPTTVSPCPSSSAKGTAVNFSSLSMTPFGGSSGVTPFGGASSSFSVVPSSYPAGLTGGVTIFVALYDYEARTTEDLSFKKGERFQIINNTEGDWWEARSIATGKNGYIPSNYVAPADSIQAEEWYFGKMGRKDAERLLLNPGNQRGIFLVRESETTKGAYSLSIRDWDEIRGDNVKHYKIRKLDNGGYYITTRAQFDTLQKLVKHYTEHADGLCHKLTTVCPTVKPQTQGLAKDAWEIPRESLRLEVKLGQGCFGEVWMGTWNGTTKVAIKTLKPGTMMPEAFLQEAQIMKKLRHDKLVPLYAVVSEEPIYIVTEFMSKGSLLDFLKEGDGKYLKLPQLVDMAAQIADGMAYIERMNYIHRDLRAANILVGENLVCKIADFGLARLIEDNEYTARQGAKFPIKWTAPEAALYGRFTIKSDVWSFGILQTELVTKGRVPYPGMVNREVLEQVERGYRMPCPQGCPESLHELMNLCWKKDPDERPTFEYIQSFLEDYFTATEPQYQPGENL
Arylsulfatase A (Homo sapiens), sequence (P15289 whole entry, looked up): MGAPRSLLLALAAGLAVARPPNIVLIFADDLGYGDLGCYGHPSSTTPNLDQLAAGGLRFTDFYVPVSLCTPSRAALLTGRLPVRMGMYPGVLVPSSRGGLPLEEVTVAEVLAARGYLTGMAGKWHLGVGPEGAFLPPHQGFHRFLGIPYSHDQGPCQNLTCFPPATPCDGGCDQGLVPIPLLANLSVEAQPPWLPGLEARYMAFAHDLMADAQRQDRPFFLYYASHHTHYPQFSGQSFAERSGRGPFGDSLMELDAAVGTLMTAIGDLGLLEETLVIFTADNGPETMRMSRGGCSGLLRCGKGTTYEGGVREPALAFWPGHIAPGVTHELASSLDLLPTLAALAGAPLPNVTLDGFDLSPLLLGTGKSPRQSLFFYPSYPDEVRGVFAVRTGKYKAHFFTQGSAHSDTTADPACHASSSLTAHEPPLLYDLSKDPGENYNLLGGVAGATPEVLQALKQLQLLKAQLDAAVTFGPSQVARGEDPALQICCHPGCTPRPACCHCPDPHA

Compound | Potency [1] | outcome [2] | Potency [3] | viability (% of control) [4] | viability, percent of control [5] | Potency [6] | Potency [7] | Potency [8] | outcome [9] | outcome [10] | outcome [11] | outcome [12]
O=C(C=Cc1cccnc1)NCCCCC1CCN(C(=O)c2ccccc2)CC1 | inactive | inactive | inactive | 7.31% | 53.4% | inactive | inactive | inactive | inactive |  |  | 
CC1(C)OC2=C(C(=O)c3ccccc3C2=O)[C@H](NCc2ccccc2)[C@H]1O | 5.26 µM (active) | inactive | 3.75 µM (active) | 5.62% | 6.45% | inactive |  | inactive | inactive |  |  | 
O=C(NC1CCNCC1)c1[nH]ncc1NC(=O)c1c(Cl)cccc1Cl | 209 nM (active) and 296 nM (active) | inactive | 33.5 nM (active) and 66.8 nM (active) | 1.51% and 1.72% | 45.8% and 42.8% | 0.118 µM (active) | 332 nM (active) and 264 nM (active) | inactive | inactive |  |  | 
Nc1cc(C(F)(F)F)c(-c2cc(N3CCOCC3)nc(N3CCOCC3)n2)cn1 | 0.935 µM (active) | inactive | inactive | 3.22% | 16.8% | 2.09 µM (active) | 20.9 µM (active) | inactive | inactive |  |  | 
CNC(=O)c1cc(Oc2ccc(NC(=O)Nc3cc(C(C)(C)C)nn3-c3ccc4ncccc4c3)c(F)c2)ccn1 | 2.64 µM (active) | inactive | 0.0421 µM (active) | 2.72% | 58.7% | inactive |  |  | inactive |  |  | 
CC[C@@H]1C(=O)N(C)c2cnc(Nc3ccc(C(=O)NC4CCN(C)CC4)cc3OC)nc2N1C1CCCC1 | 16.6 µM (active) | inactive | 13.3 µM (active) | 4.43% | 5.81% | 1.18 µM (active) | 29.6 µM (active) |  | inactive |  |  | 
C1Cc2[nH]nc(-c3nn[nH]n3)c2C1 | inactive | inactive | inactive | 103% | 91.7% | inactive | inactive | inactive | inactive |  |  | 
Cn1c2cc(S(C)=O)sc2c2cnn(Cc3cccc(N)c3)c(=O)c21 (stereo unspecified) | inactive | inactive | 16.8 µM (active) | 110% | 93.3% | inactive | inactive | inactive | inactive |  |  | 
C[C@]1(CO)CN(c2cc(C(=O)Nc3ccc4c(c3)-c3c(c(C(N)=O)nn3-c3ccc(F)cc3)CC4)c(Cl)cn2)C[C@@]1(C)CO | inactive | inactive | 5.95 µM (active) | 18.6% | 23.3% | 14.8 µM (active) | 16.6 µM (active) | inactive | inactive |  |  | 
COC(=O)[C@]12CCC(C)(C)C[C@@H]1[C@@H]1C(=O)C=C3[C@@]4(C)C=C(C#N)C(=O)C(C)(C)[C@@H]4CC[C@@]3(C)[C@]1(C)CC2 | 1.32 µM (active) | inactive | 0.595 µM (active) |  |  |  |  |  |  |  |  | 
N#Cc1c(O)c2c(-c3ccc(-c4ccccc4O)cc3)csc2[nH]c1=O | inactive | inactive | inactive | 112% | 114% | inactive | inactive | inactive | inactive |  |  | 
Nc1ccccc1NC(=O)c1ccc(CNC(=O)OCc2cccnc2)cc1 | inactive | inactive | inactive | 4.84% | 4.18% |  | inactive | 15.4 µM (active) | inactive |  |  | 
COc1cc2c(Oc3ccc(-c4cnc(Nc5ccc(F)cc5)n(C)c4=O)cc3F)ccnc2cc1OCCCN1CCOCC1 | 29.6 µM (active) | inactive | 18.8 µM (active) | 1.34% | 1.76% | 16.6 µM (active) |  |  | inactive |  |  | 
COc1ccc(C=Cc2cc(OC)c(OC)c(OC)c2)cc1O | inactive | inactive | inactive | 0.872% | 20.5% | 0.0015 µM (active) |  |  | inactive |  |  | 
O=C(C=Cc1c(C(=O)O)[nH]c2cc(Cl)cc(Cl)c12)Nc1ccccc1 | inactive | inactive | inactive | 103% | 112% | inactive | inactive |  | inactive |  |  | 
COc1cc2c(Oc3ccc(NC(=O)C4(C(=O)Nc5ccc(F)cc5)CC4)cc3F)ccnc2cc1OCCCN1CCOCC1 | 16.6 µM (active) | inactive | 16.8 µM (active) | 2.25% | 3.9% | inactive |  |  | inactive |  |  | 
Cc1[nH]nc2ccc(-c3cncc(OC[C@@H](N)Cc4ccccc4)c3)cc12 | 4.69 µM (active) | inactive | 0.168 µM (active) | -0.774% | 4.82% | 1.32 µM (active) | 2.35 µM (active) |  | inactive |  |  | 
O=c1c2ccccc2nc2n1CCc1c-2[nH]c2ccccc12 |  |  |  |  |  |  |  |  |  | inactive | inactive | inactive
Nc1ccccc1NC(=O)c1ccc(CNc2nccc(-c3cccnc3)n2)cc1 | 14.8 µM (active) | inactive | 0.15 µM (active) | 2.31% | 4.64% | 20.9 µM (active) | inactive | inactive | inactive |  |  | 
